# FGF22 binding: binders of human FGF22 protein, primary screen, FGF22 synaptogenesis inhibitor project, biophysical, thermal shift, single point; actives 1.5% (n = 340,000); activity (Tm shift, normalised), % at 9.99 µM; AID 651658, 2012; Fibroblast growth factor 22 (Homo sapiens), Q9HCT0; recombinant FGF22 thermal shift, SYPRO orange fluorescence; percent of sucrose octasulfate shift, DMSO zero;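 active = mean Tm shift, scaled 0 neutral to 100 positive control, at about 1.3% or above, every replicate too, limit read from the data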
# Target sequence (Q9HCT0 whole entry, looked up): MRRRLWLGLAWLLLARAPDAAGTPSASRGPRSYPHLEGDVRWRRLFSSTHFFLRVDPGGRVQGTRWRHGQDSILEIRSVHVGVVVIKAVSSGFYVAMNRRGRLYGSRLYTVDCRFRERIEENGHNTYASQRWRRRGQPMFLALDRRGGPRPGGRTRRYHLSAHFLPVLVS
# INS-1E GSIS act: GLuc luminescence reporter in INS-1E cells, primary screen for activators of glucose-dependent secretion of insulin | INS-1E GLuc reporter insulin secretion, 2-3 h | activation, % at 16.6 µM | actives 0.61% (n = 370,000) | AID 743287, 2014;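 active = lowest replicate activation of at least 40%, so every replicate reaches that level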;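 also: 0% = median of neutral control wells and 100% = median of IBMX positive control wells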
# Casp6 inh: human caspase-6 inhibitors, primary screen, biochemical, VEID-R110 fluorescence, single point, set 2; purified caspase-6, Z-VEID-R110 cleavage fluorescence; inhibition, % at 12.5 µM; P55212; actives 0.53% (n = 350,000);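 active = mean inhibition across replicates at least about 35%, with every replicate also reaching that limit, limit read from the data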;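 also: 0% = median of neutral control wells and 100% = no fluorescence left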
# SIRT5 inh: SIRT5 desuccinylase inhibitors, primary screen, biochemical, fluorescence imaging, single point, set 5; NAD-dependent protein deacylase sirtuin-5, mitochondrial (Homo sapiens), Q9NXA8; Purified SirT5, succinyl-peptide AMC, trypsin-coupled fluorescence; inhibition, % at 15 µM; actives 1.1% (n = 330,000); AID 652115, 2013; in the data active = inhibition above about 15%
# Target sequence (Q9NXA8 whole entry, looked up): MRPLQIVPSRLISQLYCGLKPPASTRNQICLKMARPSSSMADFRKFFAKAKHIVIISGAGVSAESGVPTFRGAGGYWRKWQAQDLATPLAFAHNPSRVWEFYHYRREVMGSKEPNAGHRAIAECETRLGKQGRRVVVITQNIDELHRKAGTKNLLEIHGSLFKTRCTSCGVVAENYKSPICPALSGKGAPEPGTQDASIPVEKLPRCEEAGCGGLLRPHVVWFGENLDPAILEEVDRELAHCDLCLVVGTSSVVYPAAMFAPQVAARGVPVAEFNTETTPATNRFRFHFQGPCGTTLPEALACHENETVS
# ERAP1 inh: human ERAP1 aminopeptidase inhibitors, primary screen, biochemical, single point, plate reader; Endoplasmic reticulum aminopeptidase 1 (Homo sapiens), Q9NZ08; recombinant ERAP1, Leu-AMC fluorescence, 60 min; inhibition, % at 10.7 µM; actives 0.15% (n = 340,000); AID 652197, 2013;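 active = mean replicate inhibition of at least 30%, or all replicates individually reaching that 30% level; inactive = mean below 30% and not every replicate reaching it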;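 also: 0% = neutral control wells and 100% = L-leucinethiol positive control wells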
# * hit, by the source's call; . = no result shown; ! = not active in a repeat. This is a sample that favours compounds with a hit; in the whole collection about 3.3% have one here.
SMILES,FGF22 binding,INS-1E GSIS act,Casp6 inh,SIRT5 inh,ERAP1 inh
Cc1nnc(SCC(=O)N2CCN(C(=O)c3ccco3)CC2)n1-c1ccccc1,43.5*,20.6,7.4,-12.8,3.5
CCCNC(=O)Nc1ccc2c(c1)OC[C@H](C)N(S(C)(=O)=O)C[C@@H](C)[C@@H](OC)CN(C)C2=O,-0.1,-3.6,-10.3,15.5*,-6.8
O=C(Nc1cccnc1)c1ccc(-c2cc(Cl)ccc2Cl)o1,43.3*,0.1,-1.6,-4.6,-9.6
Cc1c(NC(=O)COC(=O)C2(c3ccc(F)cc3)CCCC2)c(=O)n(-c2ccccc2)n1C,43.3*,6.2,-1.1,-4.9,-4.4
COc1ccc(CCCCCCOCc2ccccc2)cc1,0.1,-6.9,-2.1,.,3.1
CN1CCN(C(=O)C[C@@H]2CC[C@H]3[C@@H](COc4ccc(NC(=O)C5CCOCC5)cc4C(=O)N3C)O2)CC1,0.0,12.6,-10.0,-0.3,-0.1
O=c1oc2c(CN3CCCCC3)c(O)ccc2cc1-c1nc2ccccc2[nH]1,0.0,-2.2,-0.1,-1.0,-11.1
O=C(CSc1cn(CCNC(=O)c2ccccc2F)c2ccccc12)NCC1CCCO1 (stereo unspecified),-0.1,10.0,-0.8,-1.8,1.6
C[C@@H]1CN([C@@H](C)CO)C(=O)CCCn2nncc2CO[C@H]1CN(C)S(=O)(=O)c1ccc2c(c1)OCCCO2,0.0,-3.5,-0.1,20.5*!,-3.6
O=C1C2CCCCC2C(=O)N1Cc1ccccc1 (stereo unspecified),43.5*,0.6,0.9,-14.5,-1.6
Cc1cc(=O)[nH]c(N/N=C/c2c(C)nn(-c3ccccc3)c2Cl)n1,-0.3,-15.3,-0.3,15.9*,2.9
Cc1cc(C)c2oc(C(=O)N(Cc3ccc(F)cc3)C3CCS(=O)(=O)C3)cc(=O)c2c1 (stereo unspecified),-0.2,62.8*,2.0,-2.7,-1.3
C[C@@H]1CN([C@H](C)CO)C(=O)c2cc(C#Cc3cccnc3)cnc2O[C@@H]1CN(C)C,-0.3,8.5,-0.5,12.3,2.3
CCCCCNC(=O)C(c1cc2ccccc2o1)n1c(=O)c(-c2cc3ccccc3[nH]2)nc2ccccc21 (stereo unspecified),-0.2,-6.1,-1.7,-0.6,.
COCC(=O)N1CCC2(CC1)CN(Cc1cccc(OC)c1)[C@H](CO)c1c2c2ccc(OC)cc2n1C,.,0.4,.,.,.
O=c1c2ccc(Cl)cc2[nH]c(=S)n1CCC1=CCCCC1,.,165.7*,.,.,.
COc1ccc(CC(=O)NC(C)c2nnc(SCC(=O)Nc3cc(C)ccc3OC)n2C)cc1 (stereo unspecified),1.6*,5.2,-0.6,-0.7,3.2
CCC1(C)Cc2ccccc2-c2nc(SC)[nH]c(=O)c21 (stereo unspecified),-0.2,60.2*,-2.5,-4.6,-1.4
CCN1CCN(c2nnc(-c3ccc(C)cc3)c3ccccc23)CC1,0.0,2.7,-4.3,0.8,-1.6
O=C(O)c1ccc(N=Nc2c(O)[nH]c3ccc(Br)cc23)cc1,-0.1,15.2,-0.8,0.2,0.1
COc1ccc(CCN2CC(=O)NC(=O)C2)cc1OC,0.0,54.5*,-0.3,-5.5,-1.7
C[C@H](CO)N1C[C@H](C)[C@@H](CN(C)C(=O)Nc2ccc(F)cc2)Oc2c(NC(=O)Nc3ccccc3)cccc2C1=O,-1.2,3.4,2.8,2.7,-0.2
O=C1Nc2cc(C(=O)NCCN3CCCCCC3)ccc2S/C1=C\c1ccccc1,0.0,39.6,99.0*,0.5,1.3
C[C@@H]1CCCCO[C@@H](CN(C)C(=O)Nc2ccc(C(F)(F)F)cc2)[C@H](C)CN([C@H](C)CO)C(=O)c2cc(NS(=O)(=O)c3ccc(F)cc3)ccc2O1,-0.1,6.7,-2.1,-0.5,-3.3
COCC(=O)N1CC(=O)N2[C@H](CO)[C@H](c3ccc(C#Cc4cccnc4)cc3)[C@@H]2C1,.,1.4,1.0,-1.1,-2.2
SMILES,FGF22 binding,INS-1E GSIS act,Casp6 inh,SIRT5 inh,ERAP1 inh
CCCCC1Cc2[nH]c(=S)[nH]c(=O)c2C(C(C)C)O1 (stereo unspecified),-0.3,41.9*,-1.7,3.4,-0.6
O=C(CN1C(=O)NC2(CCCC2)C1=O)N1CCN(c2ccccc2O)CC1,-1.0,-18.1,-1.6,17.8*,-1.1
O=C(NNC(=O)c1cccc2ccccc12)c1cccc(F)c1,43.4*,.,1.2,.,1.3
COc1ccc(C2CCc3cc4c(cc3C2=NO)OCO4)cc1OC (stereo unspecified),42.9*,-40.9,4.8,.,2.5
Cc1ccccc1-c1ccc2c(c1)O[C@H](CN(C)Cc1ccncc1)[C@H](C)CN([C@@H](C)CO)S2(=O)=O,0.2,-24.8,1.7,8.5,2.6
COc1ccc(S(=O)(=O)Nc2ccc3c(c2)C(=O)N([C@H](C)CO)C[C@@H](C)[C@@H](CN(C)S(=O)(=O)c2ccc(Cl)cc2)O3)cc1,0.1,-9.9,2.1,19.5*,-0.8
CC(=O)Nc1cccc(NC(=S)Nc2ccc(F)c(Cl)c2)c1,1.3*,-32.4,3.6,-7.4,1.3
Cc1cc(=O)[nH]c(N/N=C/c2ccco2)n1,.,9.0,.,.,.
CO[C@H]1CN(C)C(=O)c2cc(NS(=O)(=O)c3ccccc3F)ccc2OC[C@H](C)NC[C@@H]1C,-0.1,16.5,2.5,-0.3,-3.4
Cc1[nH]nc2c1C(c1cccs1)C1=C(CC(C)(C)CC1=O)N2 (stereo unspecified),-0.1,35.0,4.8,2.4,-2.3
O=C(CN1C(=O)NC2(CCCC2)C1=O)N1CCc2ccccc2C1,43.0*,1.4,1.4,0.0,-1.0
NC(=O)c1ncn([C@@H]2O[C@H](CNCc3cccn3-c3ccncc3)[C@@H](O)[C@H]2O)n1,43.1*,-0.5,1.2,.,1.1
COCC(=O)N1C[C@H]2[C@@H](c3ccccc31)[C@H](CO)N2C(=O)C1CC1,0.1,-5.9,2.1,-0.4,0.3
O=C(NNC(=S)Nc1ccc(F)c(Cl)c1)c1ccccc1Br,2.1*,1.6,4.9,2.6,-1.2

# Compound activity as filed in PubChem BioAssay.
